# What was measured:
# Assay in all cases: DAPPL (digital affinity profiling via proximity ligation, sequencing); 10 mM Tris-HCl pH 7.5, 50 mM NaCl, 1 mM DTT, 4% glycerol, room temperature, 30 min; GST-TFs on glutathione beads, 16-mer random dsDNA library, 0.1% formaldehyde crosslink after washing; high values mean tight binding
# FLI1 = molecular target: T1, FLI1 (Homo sapiens, UniProt Q01543 1-452); details: protein: recombinant; tags: N-terminal GST; dsDNA, one strand shown
# T1 sequence: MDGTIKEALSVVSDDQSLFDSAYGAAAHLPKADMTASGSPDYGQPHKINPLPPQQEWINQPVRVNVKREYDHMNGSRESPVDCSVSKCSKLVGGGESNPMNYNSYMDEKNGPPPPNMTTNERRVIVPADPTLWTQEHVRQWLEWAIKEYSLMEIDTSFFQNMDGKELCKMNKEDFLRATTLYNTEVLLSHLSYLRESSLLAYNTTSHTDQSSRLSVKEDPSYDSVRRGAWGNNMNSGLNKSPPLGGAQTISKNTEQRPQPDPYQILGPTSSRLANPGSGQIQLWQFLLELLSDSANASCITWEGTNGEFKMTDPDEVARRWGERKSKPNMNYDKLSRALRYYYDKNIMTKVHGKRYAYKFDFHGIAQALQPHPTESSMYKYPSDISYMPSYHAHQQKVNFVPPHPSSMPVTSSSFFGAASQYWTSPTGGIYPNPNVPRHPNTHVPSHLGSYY
# How it was run: (§1)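 Human transcription factors fused to GST were expressed in yeast, captured on glutathione beads, given DNA barcodes and pooled with a GST-only negative control. Pools were incubated with 200 nmole of a 16-mer random double-stranded DNA library in Tris/NaCl/DTT/glycerol buffer at room temperature for 30 min. They were then washed, crosslinked with 0.1% formaldehyde, proximity-ligated (BsaI/T4 ligase, 1 h, 37 °C), PCR-amplified and sequenced on an Illumina NextSeq500. Binding signal is each 6-mer's read frequency for a factor divided by its frequency for the GST control.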
# ELK1 = molecular target: T2, ELK1 (Homo sapiens, UniProt P19419 1-428); details: protein: recombinant; tags: N-terminal GST; dsDNA, one strand shown
# T2 sequence: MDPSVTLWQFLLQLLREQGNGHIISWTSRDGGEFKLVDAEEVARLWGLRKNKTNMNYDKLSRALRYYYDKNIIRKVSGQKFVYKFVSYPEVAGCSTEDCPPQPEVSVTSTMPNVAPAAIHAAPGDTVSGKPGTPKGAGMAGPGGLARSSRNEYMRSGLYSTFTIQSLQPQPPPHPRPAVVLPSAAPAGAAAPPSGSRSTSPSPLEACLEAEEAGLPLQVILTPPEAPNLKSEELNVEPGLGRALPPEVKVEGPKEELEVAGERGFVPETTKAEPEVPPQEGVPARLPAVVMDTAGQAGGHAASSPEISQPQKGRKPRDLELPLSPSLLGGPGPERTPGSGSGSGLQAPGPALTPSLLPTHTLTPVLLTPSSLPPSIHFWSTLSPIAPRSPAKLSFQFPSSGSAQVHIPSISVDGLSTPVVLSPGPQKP
# How it was run: as §1
# GABPA = molecular target: T3, GABPA (Homo sapiens, UniProt Q06546 1-454); details: protein: recombinant; tags: N-terminal GST; dsDNA, one strand shown
# T3 sequence: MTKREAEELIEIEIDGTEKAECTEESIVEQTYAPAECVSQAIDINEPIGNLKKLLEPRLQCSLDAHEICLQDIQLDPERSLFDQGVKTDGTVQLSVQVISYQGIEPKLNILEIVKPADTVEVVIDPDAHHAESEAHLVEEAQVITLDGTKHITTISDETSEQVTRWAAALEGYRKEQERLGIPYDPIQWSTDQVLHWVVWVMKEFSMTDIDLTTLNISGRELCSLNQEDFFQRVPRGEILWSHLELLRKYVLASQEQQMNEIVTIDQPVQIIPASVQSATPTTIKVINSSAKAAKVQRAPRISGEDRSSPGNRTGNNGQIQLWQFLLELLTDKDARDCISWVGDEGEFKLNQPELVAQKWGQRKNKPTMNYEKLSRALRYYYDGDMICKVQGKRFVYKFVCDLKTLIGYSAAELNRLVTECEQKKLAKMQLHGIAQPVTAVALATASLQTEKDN
# How it was run: as §1
# ERG = molecular target: T4, ERG (Homo sapiens, UniProt P11308 1-479); details: protein: recombinant; tags: N-terminal GST; dsDNA, one strand shown
# T4 sequence: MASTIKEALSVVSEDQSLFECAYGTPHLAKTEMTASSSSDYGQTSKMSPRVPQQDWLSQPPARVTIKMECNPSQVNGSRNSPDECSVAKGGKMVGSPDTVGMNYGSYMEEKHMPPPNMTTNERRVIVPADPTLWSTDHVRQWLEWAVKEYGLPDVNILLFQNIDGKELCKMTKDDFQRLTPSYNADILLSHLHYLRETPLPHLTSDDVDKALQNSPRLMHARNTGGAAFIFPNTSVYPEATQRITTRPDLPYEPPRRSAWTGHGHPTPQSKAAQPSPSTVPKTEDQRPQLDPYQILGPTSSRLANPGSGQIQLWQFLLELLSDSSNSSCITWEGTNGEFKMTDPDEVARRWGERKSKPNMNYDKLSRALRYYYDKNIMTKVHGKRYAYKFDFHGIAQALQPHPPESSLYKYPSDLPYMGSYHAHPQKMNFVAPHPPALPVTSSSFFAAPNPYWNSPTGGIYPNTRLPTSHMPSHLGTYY
# How it was run: as §1
# ELF1 = ELF1 (Homo sapiens, UniProt P32519 1-619); details: protein: recombinant; tags: N-terminal GST; dsDNA, one strand shown
# Sequence of ELF1 (P32519 whole entry): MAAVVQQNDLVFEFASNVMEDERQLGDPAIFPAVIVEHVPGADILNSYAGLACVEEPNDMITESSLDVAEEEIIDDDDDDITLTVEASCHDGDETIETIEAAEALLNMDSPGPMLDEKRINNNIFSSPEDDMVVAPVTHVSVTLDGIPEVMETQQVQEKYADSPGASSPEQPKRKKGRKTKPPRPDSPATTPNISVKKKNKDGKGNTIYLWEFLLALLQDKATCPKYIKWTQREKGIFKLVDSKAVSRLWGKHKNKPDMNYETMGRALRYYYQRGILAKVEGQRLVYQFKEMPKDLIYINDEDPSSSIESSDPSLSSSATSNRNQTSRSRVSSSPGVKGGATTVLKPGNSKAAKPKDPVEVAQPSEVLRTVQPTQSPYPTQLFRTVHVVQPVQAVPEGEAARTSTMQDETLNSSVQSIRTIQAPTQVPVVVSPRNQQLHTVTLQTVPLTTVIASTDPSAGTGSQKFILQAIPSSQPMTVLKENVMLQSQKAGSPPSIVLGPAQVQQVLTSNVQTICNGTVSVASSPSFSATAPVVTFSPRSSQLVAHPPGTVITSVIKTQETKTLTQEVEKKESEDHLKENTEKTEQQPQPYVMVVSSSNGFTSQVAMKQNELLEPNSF
# How it was run: as §1
# EHF = molecular target: T5, EHF (Homo sapiens, UniProt Q9NZC4 1-300); details: protein: recombinant; tags: N-terminal GST; dsDNA, one strand shown
# T5 sequence: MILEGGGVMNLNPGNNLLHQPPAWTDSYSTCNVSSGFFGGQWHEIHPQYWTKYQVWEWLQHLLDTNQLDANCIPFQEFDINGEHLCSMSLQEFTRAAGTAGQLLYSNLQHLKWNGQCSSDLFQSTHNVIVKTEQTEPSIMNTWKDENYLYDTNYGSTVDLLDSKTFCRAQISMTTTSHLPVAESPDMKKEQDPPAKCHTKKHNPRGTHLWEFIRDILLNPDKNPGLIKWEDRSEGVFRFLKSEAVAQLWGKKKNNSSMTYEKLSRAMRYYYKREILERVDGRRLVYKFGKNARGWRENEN
# How it was run: as §1
# SPI1 = SPI1 (Homo sapiens, UniProt P17947 1-270); details: protein: recombinant; tags: N-terminal GST; dsDNA, one strand shown
# How it was run: as §1
# SPIB = SPIB (Homo sapiens, UniProt Q01892 1-262); details: protein: recombinant; tags: N-terminal GST; dsDNA, one strand shown
# Sequence of SPIB (Q01892 whole entry): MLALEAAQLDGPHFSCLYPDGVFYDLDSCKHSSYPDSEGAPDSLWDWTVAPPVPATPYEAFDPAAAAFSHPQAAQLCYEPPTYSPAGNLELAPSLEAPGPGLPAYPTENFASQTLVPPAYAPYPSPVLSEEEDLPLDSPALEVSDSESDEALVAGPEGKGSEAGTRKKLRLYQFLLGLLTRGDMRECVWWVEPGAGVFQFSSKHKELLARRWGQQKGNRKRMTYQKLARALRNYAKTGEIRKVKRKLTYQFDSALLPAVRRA
# How it was run: as §1
# ELK3 = molecular target: T6, ELK3 (Homo sapiens, UniProt P41970 1-407); details: protein: recombinant; tags: N-terminal GST; dsDNA, one strand shown
# T6 sequence: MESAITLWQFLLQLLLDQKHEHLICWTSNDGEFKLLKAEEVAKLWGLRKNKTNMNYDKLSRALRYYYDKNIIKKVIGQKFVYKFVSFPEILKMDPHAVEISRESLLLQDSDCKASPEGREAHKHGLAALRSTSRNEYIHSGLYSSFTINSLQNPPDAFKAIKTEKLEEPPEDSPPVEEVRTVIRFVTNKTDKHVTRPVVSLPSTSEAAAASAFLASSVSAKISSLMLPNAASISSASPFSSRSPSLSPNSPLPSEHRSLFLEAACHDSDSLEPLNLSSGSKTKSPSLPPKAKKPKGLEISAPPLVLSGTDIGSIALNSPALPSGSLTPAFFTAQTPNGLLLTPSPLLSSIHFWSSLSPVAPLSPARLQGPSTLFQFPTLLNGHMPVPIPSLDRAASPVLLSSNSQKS
# How it was run: as §1
# FEV = molecular target: T7, FEV (Homo sapiens, UniProt Q99581 1-238); details: protein: recombinant; tags: N-terminal GST; dsDNA, one strand shown
# T7 sequence: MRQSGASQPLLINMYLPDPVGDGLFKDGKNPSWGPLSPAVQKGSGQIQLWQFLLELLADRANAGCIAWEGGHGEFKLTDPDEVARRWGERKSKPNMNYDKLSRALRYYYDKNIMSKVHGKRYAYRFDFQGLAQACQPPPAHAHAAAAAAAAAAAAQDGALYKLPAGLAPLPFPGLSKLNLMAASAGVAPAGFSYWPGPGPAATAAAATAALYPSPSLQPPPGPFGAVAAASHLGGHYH
# How it was run: as §1
# ETV5 = ETV5 (Homo sapiens, UniProt P41161 1-510); details: protein: recombinant; tags: N-terminal GST; dsDNA, one strand shown
# Sequence of ETV5 (P41161 whole entry): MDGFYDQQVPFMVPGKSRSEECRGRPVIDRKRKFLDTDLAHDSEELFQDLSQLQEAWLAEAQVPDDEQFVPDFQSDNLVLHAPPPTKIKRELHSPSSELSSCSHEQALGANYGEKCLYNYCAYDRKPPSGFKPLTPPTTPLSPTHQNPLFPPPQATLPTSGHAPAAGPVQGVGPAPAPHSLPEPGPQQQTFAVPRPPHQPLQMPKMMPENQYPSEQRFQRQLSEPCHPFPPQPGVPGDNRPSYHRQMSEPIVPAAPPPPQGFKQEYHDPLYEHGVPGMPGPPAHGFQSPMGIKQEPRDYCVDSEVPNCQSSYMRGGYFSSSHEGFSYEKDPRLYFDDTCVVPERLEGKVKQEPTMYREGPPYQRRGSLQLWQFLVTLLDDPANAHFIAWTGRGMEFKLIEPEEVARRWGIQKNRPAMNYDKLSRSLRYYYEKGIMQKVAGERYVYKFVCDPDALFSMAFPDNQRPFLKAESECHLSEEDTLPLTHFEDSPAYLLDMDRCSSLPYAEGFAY
# How it was run: as §1
# HSF1 = HSF1 (Homo sapiens, UniProt Q00613 1-529); details: protein: recombinant; tags: N-terminal GST; chain copies: 3; dsDNA, one strand shown
# Sequence of HSF1 (Q00613 whole entry): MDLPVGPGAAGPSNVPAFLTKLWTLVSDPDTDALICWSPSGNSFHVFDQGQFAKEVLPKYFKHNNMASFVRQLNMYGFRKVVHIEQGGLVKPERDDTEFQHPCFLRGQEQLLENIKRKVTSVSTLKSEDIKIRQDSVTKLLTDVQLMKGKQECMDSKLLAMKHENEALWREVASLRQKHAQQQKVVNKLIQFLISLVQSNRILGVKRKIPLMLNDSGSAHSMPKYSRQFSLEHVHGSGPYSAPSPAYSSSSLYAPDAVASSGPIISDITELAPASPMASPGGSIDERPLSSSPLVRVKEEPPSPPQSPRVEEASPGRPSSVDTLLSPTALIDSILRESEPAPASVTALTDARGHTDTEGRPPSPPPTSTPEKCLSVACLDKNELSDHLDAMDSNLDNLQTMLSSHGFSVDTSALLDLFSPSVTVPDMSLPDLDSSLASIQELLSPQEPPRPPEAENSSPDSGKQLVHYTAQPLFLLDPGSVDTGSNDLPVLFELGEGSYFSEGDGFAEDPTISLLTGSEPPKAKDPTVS
# How it was run: as §1
# SPIC = molecular target: T8, SPIC (Homo sapiens, UniProt Q8N5J4 1-248); details: protein: recombinant; tags: N-terminal GST; dsDNA, one strand shown
# T8 sequence: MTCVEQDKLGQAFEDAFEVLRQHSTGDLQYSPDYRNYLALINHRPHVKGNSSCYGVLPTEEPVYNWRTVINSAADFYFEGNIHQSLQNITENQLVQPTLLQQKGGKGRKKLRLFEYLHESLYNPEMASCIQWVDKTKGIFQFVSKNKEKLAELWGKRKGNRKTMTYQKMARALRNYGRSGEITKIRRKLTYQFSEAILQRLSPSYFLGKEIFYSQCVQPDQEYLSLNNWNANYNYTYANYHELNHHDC
# How it was run: as §1
# ELF4 = ELF4 (Homo sapiens, UniProt Q99607 1-663); details: protein: recombinant; tags: N-terminal GST; dsDNA, one strand shown
# Sequence of ELF4 (Q99607 whole entry): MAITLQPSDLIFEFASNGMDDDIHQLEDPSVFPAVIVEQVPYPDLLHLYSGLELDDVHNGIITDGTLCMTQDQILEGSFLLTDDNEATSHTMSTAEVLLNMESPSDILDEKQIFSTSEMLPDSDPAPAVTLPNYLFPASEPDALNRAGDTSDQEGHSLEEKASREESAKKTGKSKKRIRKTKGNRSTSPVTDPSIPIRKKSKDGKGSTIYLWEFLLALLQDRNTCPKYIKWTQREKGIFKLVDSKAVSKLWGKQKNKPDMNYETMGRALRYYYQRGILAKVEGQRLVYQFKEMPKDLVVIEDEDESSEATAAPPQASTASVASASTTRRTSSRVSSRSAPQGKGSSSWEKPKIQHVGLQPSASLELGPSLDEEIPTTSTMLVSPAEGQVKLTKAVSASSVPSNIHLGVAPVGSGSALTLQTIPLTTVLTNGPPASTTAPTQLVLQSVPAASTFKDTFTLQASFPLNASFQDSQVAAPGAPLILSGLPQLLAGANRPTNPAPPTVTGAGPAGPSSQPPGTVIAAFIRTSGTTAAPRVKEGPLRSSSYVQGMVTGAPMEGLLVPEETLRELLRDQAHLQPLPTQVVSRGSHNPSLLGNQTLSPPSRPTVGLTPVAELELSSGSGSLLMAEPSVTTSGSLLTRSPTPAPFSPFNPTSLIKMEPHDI
# How it was run: as §1
# ELK4 = molecular target: T9, ELK4 (Homo sapiens, UniProt P28324-2 1-405); details: protein: recombinant; tags: N-terminal GST; dsDNA, one strand shown
# T9 sequence: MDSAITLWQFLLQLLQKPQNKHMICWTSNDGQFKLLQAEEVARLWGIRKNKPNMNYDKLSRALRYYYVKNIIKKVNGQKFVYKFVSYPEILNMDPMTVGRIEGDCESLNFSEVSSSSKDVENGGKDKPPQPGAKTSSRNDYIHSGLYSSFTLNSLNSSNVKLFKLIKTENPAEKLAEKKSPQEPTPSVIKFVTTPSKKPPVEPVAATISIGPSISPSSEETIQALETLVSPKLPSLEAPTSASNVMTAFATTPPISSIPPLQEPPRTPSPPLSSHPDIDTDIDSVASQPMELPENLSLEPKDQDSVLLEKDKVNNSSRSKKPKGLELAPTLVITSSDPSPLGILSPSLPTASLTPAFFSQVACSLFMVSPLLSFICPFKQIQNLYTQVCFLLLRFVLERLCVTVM
# How it was run: as §1
# ETV2 = molecular target: T10, ETV2 (Homo sapiens, UniProt O00321 1-342); details: protein: recombinant; tags: N-terminal GST; dsDNA, one strand shown
# T10 sequence: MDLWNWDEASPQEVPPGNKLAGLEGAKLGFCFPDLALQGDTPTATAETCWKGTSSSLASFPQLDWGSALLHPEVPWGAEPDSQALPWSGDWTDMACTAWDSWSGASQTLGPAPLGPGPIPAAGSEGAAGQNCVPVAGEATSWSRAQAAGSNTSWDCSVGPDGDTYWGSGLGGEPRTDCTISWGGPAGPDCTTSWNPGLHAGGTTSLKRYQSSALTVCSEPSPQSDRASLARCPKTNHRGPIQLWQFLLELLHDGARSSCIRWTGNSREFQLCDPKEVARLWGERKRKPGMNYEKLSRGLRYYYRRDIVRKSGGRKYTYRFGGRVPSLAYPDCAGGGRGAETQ
# How it was run: as §1
# ELF3 = molecular target: T11, ELF3 (Homo sapiens, UniProt P78545 1-371); details: protein: recombinant; tags: N-terminal GST; dsDNA, one strand shown
# T11 sequence: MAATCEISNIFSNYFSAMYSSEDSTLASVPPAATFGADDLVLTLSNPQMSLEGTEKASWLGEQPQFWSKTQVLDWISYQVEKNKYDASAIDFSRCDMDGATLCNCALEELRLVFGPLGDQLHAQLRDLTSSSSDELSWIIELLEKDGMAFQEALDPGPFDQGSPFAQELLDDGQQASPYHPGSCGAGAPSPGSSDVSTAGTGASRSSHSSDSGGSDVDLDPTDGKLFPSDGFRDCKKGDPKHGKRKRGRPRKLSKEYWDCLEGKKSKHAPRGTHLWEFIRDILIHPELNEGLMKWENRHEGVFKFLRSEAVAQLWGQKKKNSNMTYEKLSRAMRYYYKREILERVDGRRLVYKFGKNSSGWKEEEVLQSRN
# How it was run: as §1
# CRX = CRX (Homo sapiens, UniProt O43186 1-299); details: protein: recombinant; tags: N-terminal GST; dsDNA, one strand shown
# Sequence of CRX (O43186 whole entry): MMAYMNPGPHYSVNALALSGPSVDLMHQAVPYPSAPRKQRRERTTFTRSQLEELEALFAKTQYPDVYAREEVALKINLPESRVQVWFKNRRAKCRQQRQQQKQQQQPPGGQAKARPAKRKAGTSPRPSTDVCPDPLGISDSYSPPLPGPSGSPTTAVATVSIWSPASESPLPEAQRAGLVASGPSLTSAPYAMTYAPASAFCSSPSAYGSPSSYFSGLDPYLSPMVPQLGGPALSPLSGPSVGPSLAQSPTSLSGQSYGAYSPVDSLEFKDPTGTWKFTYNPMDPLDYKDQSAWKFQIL
# How it was run: as §1
# ETV1 = ETV1 (Homo sapiens, UniProt P50549 1-477); details: protein: recombinant; tags: N-terminal GST; dsDNA, one strand shown
# Sequence of ETV1 (P50549 whole entry): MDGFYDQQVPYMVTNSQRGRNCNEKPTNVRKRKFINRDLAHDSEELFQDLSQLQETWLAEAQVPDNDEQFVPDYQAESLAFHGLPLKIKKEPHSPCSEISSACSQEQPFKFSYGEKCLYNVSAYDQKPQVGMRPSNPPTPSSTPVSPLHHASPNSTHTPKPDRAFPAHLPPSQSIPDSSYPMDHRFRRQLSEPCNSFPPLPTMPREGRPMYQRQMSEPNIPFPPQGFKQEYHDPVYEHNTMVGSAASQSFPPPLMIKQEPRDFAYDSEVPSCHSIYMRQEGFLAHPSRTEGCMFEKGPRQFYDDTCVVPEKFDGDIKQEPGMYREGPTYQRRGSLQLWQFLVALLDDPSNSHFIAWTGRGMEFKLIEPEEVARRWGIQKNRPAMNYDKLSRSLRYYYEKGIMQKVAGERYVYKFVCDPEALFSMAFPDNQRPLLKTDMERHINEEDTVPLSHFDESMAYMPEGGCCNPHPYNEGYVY
# How it was run: as §1
sequence,measurement,setting,value
CCCAAT,binding signal,FLI1,"1.23 fold enrichment (6-mer frequency, TF over GST control)"
same,binding signal,ELK1,"1.29 fold enrichment (6-mer frequency, TF over GST control)"
same,binding signal,GABPA,"1.35 fold enrichment (6-mer frequency, TF over GST control)"
same,binding signal,ERG,"1.24 fold enrichment (6-mer frequency, TF over GST control)"
same,binding signal,ELF1,"1.29 fold enrichment (6-mer frequency, TF over GST control)"
same,binding signal,EHF,"1.22 fold enrichment (6-mer frequency, TF over GST control)"
same,binding signal,SPI1,"1.28 fold enrichment (6-mer frequency, TF over GST control)"
same,binding signal,SPIB,"1.21 fold enrichment (6-mer frequency, TF over GST control)"
same,binding signal,ELK3,"1.22 fold enrichment (6-mer frequency, TF over GST control)"
same,binding signal,FEV,"1.27 fold enrichment (6-mer frequency, TF over GST control)"
same,binding signal,ETV5,"1.34 fold enrichment (6-mer frequency, TF over GST control)"
same,binding signal,HSF1,"1.1 fold enrichment (6-mer frequency, TF over GST control)"
same,binding signal,SPIC,"1.27 fold enrichment (6-mer frequency, TF over GST control)"
same,binding signal,ELF4,"1.32 fold enrichment (6-mer frequency, TF over GST control)"
same,binding signal,ELK4,"1.24 fold enrichment (6-mer frequency, TF over GST control)"
same,binding signal,ETV2,"1.3 fold enrichment (6-mer frequency, TF over GST control)"
same,binding signal,ELF3,"1.32 fold enrichment (6-mer frequency, TF over GST control)"
same,binding signal,CRX,"1.19 fold enrichment (6-mer frequency, TF over GST control)"
same,binding signal,ETV1,"1.19 fold enrichment (6-mer frequency, TF over GST control)"

# — publication PMC7862700, “An all-to-all approach to the identification of sequence-specific readers for epigenetic DNA modifications on cytosine”
